From PubChem BioAssay (NCI)
Compounds without any hit were thinned out: in the full panel of roughly 83,000, 20% have a hit.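 Cell lines were cultured in 96-well plates, exposed to a single compound concentration, and assessed for percent growth 48 hours later.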 Active and inactive are the calls of the source. The calls were made as follows: active = growth percent below 10; inactive = the rest.

tested on: MCF7 breast; assay: NCI-60 one-dose screen, 48 h (100 = growth as untreated, 0 = no growth, -100 = all killed); details: 10 µM unless noted

Compound | growth
OCC1OC(n2ccc3c2ncn2ncnc32)C(O)C1O (centres undefined) | 9.97% (active)
Nc1cc(N)ncn1 | 99.7% (inactive)
CCC(/C=C\C(C)=O)CC | 105% (inactive)
Cc1[nH]c(=S)[nH]c(=O)c1C | 101% (inactive)
CC(C)Sc1ncnc2nc[nH]c12 | 98.1% (inactive)
CC(C)N(CCCC#N)C(C)C | 83.7% (inactive)
C=C1C(=O)C2CCN1CC2 | 94.3% (inactive)
CCC12OC(COc3ccccc3)CN1CCN2c1ccccc1 (centres undefined) | 92.5% [100 µM] (inactive)
CCCCOC(=O)c1ccccc1O | 98% (inactive)
CC1CC(C)S(=O)(=O)C1 (centres undefined) | 102% (inactive)
C=CC1=NC(C)(C)CC(C)O1 (centres undefined) | 93.4% (inactive)
CN(C)c1ncnc2c1cnn2C | 94% (inactive)
COc1cc(OC)c(NC(=O)C(Sc2nc(C)cc(C)c2C#N)c2ccccc2)cc1Cl (centres undefined) | 95.5% (inactive)
CC(=O)NCNC(C)=O | 94% (inactive)
CCCCNC(=O)c1ccc(OCC)cc1 | 88.6% (inactive)
Nc1ccc(F)c(Cl)c1F | 102% (inactive)
C=C(OC(C)=O)c1ccccc1 | 97.1% (inactive)
C/C=C/C1OCC(CC)C(CCC)O1 (centres undefined) | 95.8% (inactive)
COc1ccc(C2CC(c3ccccc3)=Nc3ccccc3S2)cc1 (centres undefined) | 78.7% (inactive)

Compound | growth
Clc1cccc(Cl)c1C1CSc2ccccc2N=C1c1ccccc1 (centres undefined) | 9.8% (active)
COC1CC(OC(=O)c2ccc([N+](=O)[O-])cc2)C(COC(=O)c2ccc([N+](=O)[O-])cc2)O1 (centres undefined) | 91.5% (inactive)
CC(=O)NC(CCC(=O)c1ccccc1)C(=O)O (centres undefined) | 89.4% (inactive)
ClCc1cccc2c(CCl)cccc12 | 24.4% (inactive)
CCCCCCCCCCCCCCCCCC(=O)NCCNC(=O)CCCCCCCCCCCCCCCCC | 71.6% (inactive)
O=C(CCCl)OCCOc1ccccc1 | 92.1% (inactive)
O=C(O)CC1=CCCCC1 | 96.7% (inactive)
c1cc(CNCCNCc2ccncc2)ccn1 | 100% (inactive)
O=C1CSc2ccccc2N1 | 98.5% (inactive)
CC(C)OCC(CCl)OC(=O)Nc1ccccc1 (centres undefined) | 96.9% (inactive)
COCC(N)=O | 102% (inactive)
Nc1cc(F)ccc1[N+](=O)[O-] | 97.6% (inactive)
CC(C)=CCC[C@@H](C)[C@H]1CC[C@@]2(C)C3=C(CC[C@]12C)[C@@]1(C)CC[C@H](O)C(C)(C)[C@@H]1CC3 | 97.3% (inactive)
BrCc1cccc(C[P+](c2ccccc2)(c2ccccc2)c2ccccc2)c1 | 53.3% (inactive)
COc1ccc(/C=N/NC(=O)COCC(=O)N/N=C/c2ccc(OC)cc2)cc1 | 95.9% (inactive)
CCOC(=O)CSCCC#N | 93.6% (inactive)
Cc1cccc2ccccc12 | 84.1% (inactive)
CCC(=O)C1C(=O)c2ccccc2C1=O | 105% (inactive)

tested on: HCT-116 colon; assay: as above; details: 10 µM unless noted

Compound | growth
OCC1OC(n2ccc3c2ncn2ncnc32)C(O)C1O (centres undefined) | 20.5% (inactive)
Nc1cc(N)ncn1 | 99.1% (inactive)
CCC(/C=C\C(C)=O)CC | 97.3% (inactive)
Cc1[nH]c(=S)[nH]c(=O)c1C | 110% (inactive)
CC(C)Sc1ncnc2nc[nH]c12 | 103% (inactive)
CC(C)N(CCCC#N)C(C)C | 98.8% (inactive)
C=C1C(=O)C2CCN1CC2 | 56.4% (inactive)
CCC12OC(COc3ccccc3)CN1CCN2c1ccccc1 (centres undefined) | 102% [100 µM] (inactive)
CCCCOC(=O)c1ccccc1O | 109% (inactive)
CC1CC(C)S(=O)(=O)C1 (centres undefined) | 114% (inactive)
C=CC1=NC(C)(C)CC(C)O1 (centres undefined) | 107% (inactive)
CN(C)c1ncnc2c1cnn2C | 105% (inactive)
COc1cc(OC)c(NC(=O)C(Sc2nc(C)cc(C)c2C#N)c2ccccc2)cc1Cl (centres undefined) | 86.7% (inactive)
CC(=O)NCNC(C)=O | 104% (inactive)
CCCCNC(=O)c1ccc(OCC)cc1 | 90.5% (inactive)
Nc1ccc(F)c(Cl)c1F | 94.9% (inactive)
C=C(OC(C)=O)c1ccccc1 | 98% (inactive)
C/C=C/C1OCC(CC)C(CCC)O1 (centres undefined) | 103% (inactive)
COc1ccc(C2CC(c3ccccc3)=Nc3ccccc3S2)cc1 (centres undefined) | 88.7% (inactive)

Compound | growth
Clc1cccc(Cl)c1C1CSc2ccccc2N=C1c1ccccc1 (centres undefined) | 19.3% (inactive)
COC1CC(OC(=O)c2ccc([N+](=O)[O-])cc2)C(COC(=O)c2ccc([N+](=O)[O-])cc2)O1 (centres undefined) | 105% (inactive)
CC(=O)NC(CCC(=O)c1ccccc1)C(=O)O (centres undefined) | 80.2% (inactive)
ClCc1cccc2c(CCl)cccc12 | -86.3% (active)
CCCCCCCCCCCCCCCCCC(=O)NCCNC(=O)CCCCCCCCCCCCCCCCC | 70.2% (inactive)
O=C(CCCl)OCCOc1ccccc1 | 118% (inactive)
O=C(O)CC1=CCCCC1 | 104% (inactive)
c1cc(CNCCNCc2ccncc2)ccn1 | 95.2% (inactive)
O=C1CSc2ccccc2N1 | 111% (inactive)
CC(C)OCC(CCl)OC(=O)Nc1ccccc1 (centres undefined) | 108% (inactive)
COCC(N)=O | 99% (inactive)
Nc1cc(F)ccc1[N+](=O)[O-] | 97.9% (inactive)
CC(C)=CCC[C@@H](C)[C@H]1CC[C@@]2(C)C3=C(CC[C@]12C)[C@@]1(C)CC[C@H](O)C(C)(C)[C@@H]1CC3 | 108% (inactive)
BrCc1cccc(C[P+](c2ccccc2)(c2ccccc2)c2ccccc2)c1 | 22.2% (inactive)
COc1ccc(/C=N/NC(=O)COCC(=O)N/N=C/c2ccc(OC)cc2)cc1 | 111% (inactive)
CCOC(=O)CSCCC#N | 95.2% (inactive)
Cc1cccc2ccccc12 | 95.8% (inactive)
CCC(=O)C1C(=O)c2ccccc2C1=O | 107% (inactive)
